About 8,600 (12%) of roughly 69,000 compounds showed an effect of 50% or more. What follows is part of a selection rich in strong results, with near analogues and random picks from the rest.
Test system: Plasmodium berghei
Assay: Screen against P. berghei liver stage (PbLuc), transformed with Luciferase, at 10uM
Assay type: functional, HepG2
Settings: tested at 10 uM

Row | Structure (SMILES) | INHIBITION [%]
1 | O=C(c1cc(Cl)c[nH]1)N1CCCC(c2cc(C(F)(F)F)[nH]n2)C1 (configuration not stated) | 88.2
2 | CN(C)CCN(Cc1cccc(F)c1)C(=O)c1ccn(C)c(=O)c1 | 31.1
3 | Cc1cccc(CNc2n[nH]c(C)n2)c1 | 33.1
4 | Cc1cc(NS(=O)(=O)c2ccccc2F)ccc1-n1cccc1C(=O)O | -19.7
5 | CCc1nc(C)c(-c2nccn2CC2CC(=O)N(CC)C2)[nH]1 (configuration not stated) | 55.2
6 | CNC(=O)C1Cn2ccnc2C2(CCN(Cc3ccncc3)CC2)O1 (configuration not stated) | 36.9
7 | Cc1nc(CNCc2cccc(OC34CCCN(CC3)C4)c2)n[nH]1 (configuration not stated) | 31.15
8 | COc1cc(CNCc2ccnc(N3CCOCC3)c2)cc(Cl)c1OC | 40.3
9 | Cc1noc(CN(C)CC(c2cccs2)N2CCOCC2)n1 (configuration not stated) | 35.9
10 | Nc1nnc(SCC(=O)NCC(O)c2ccccc2)s1 (configuration not stated) | -17.2
11 | O=C(CCN1CCN(c2ccc3nncn3n2)CC1)NC1CCCC1 | -51.5
12 | COc1cc2c(cc1CNC(=O)Cc1cc(C)[nH]n1)OC(C)C2 (configuration not stated) | 46.6
13 | COCC(=O)N1CCN(C(=O)NC(C)C)CC2(CC(=O)N(C)C2)C1 (configuration not stated) | 45.2
14 | CC(C)CNc1cc(-c2c[nH]nc2C2CCN(C(=O)C3CC3)C2)ccn1 (configuration not stated) | 86
15 | CCSc1ncc(-c2cc(C3CC3)nc(N)c2C#N)cn1 | 52.8
16 | COCc1cc(CNC(=O)c2cc(NC(C)=O)ccc2Cl)n[nH]1 | 40.6
17 | Cn1cccc1C(=O)N1CCN(Cc2ccncc2)c2ncccc2C1 | -33
18 | CC(=O)Nc1c(C)cnn1Cc1cc(F)ccc1F | -8.21
19 | O=C(CCn1cccn1)N1CCC(c2nnc(-c3ccsc3)o2)CC1 | 5.86
20 | Cn1ccnc1CN1CCC(F)(F)C2(CCN(c3cccnc3)C2)C1 (configuration not stated) | 31.2
21 | CN(Cc1cnn(C)c1)C(CO)c1cccc(Br)c1 (configuration not stated) | 49
22 | Cc1cc(CN2CCN(Cc3ccc(C#N)cc3OC(F)F)CC2)no1 | 14.27

Row | Structure (SMILES) | INHIBITION [%]
23 | OC1(CNCCSc2ccccn2)CNCCOC1 (configuration not stated) | 67.2
24 | CCC(=O)Nc1nnc(CCOc2ccccc2OC)s1 | -23.8
25 | COc1cc(CNc2nncs2)cc(OC)c1OC | 80.8
26 | Cn1ncc2c1C(COCC1CC1)CN(C(=O)c1cscn1)C2 (configuration not stated) | 34.6
27 | O=C(c1nc2c(o1)CN(CC1CCC1)C2)N1CCCC1 | -15.6
28 | CN(C)C1CCN(C(=O)Cc2csc(-c3ncccn3)n2)CC1 | -31.3
29 | CCc1nc(C2CCCN2Cc2nnc(C3CCC3)o2)no1 (configuration not stated) | 41.65
30 | Cc1ccc(C(=O)NCCCn2cncn2)c(=O)[nH]1 | 4.41
31 | O=C(NCc1ccc2c(c1)OCO2)c1ccc(N2CCCCCC2)nc1 | -4.99
32 | O=C1CC2(CCN(Cc3ccc(C(F)(F)F)nc3)CC2)CN1 | 16.43
33 | CCn1ncc(CN2CCCC(C(=O)c3ccc(Cl)cc3)C2)c1C (configuration not stated) | 18.5
34 | CN(C)S(=O)(=O)N1CCCC(c2cccc(Cc3ccc(Cl)cc3)n2)C1 (configuration not stated) | 82.7
35 | COCCCC(=O)Nc1cc(Cl)c(Cl)cn1 | 79.8
36 | COc1ccc(C(=O)N2CC(=O)N(C3CCC3)CC(O)C2)c(OC)c1 (configuration not stated) | 13.9
37 | COc1cccc2cc(CNCc3ccnc(N(C)C)c3)oc12 | -4.94
38 | O=C(c1cnccn1)N1CCCC2(COCCN(CC3CC3)C2)C1 (configuration not stated) | 37
39 | CN1CC(=O)N(c2ccccc2)CC12CCN(C(=O)c1cccs1)C2 (configuration not stated) | 17.1
40 | CN1CCC(CCNC(=O)c2ccc(N(C)S(C)(=O)=O)cc2Cl)CC1 | 8.47
41 | O=C(CN1CC(c2nc(C3CC3)no2)C1)NCc1ccc(F)cc1 | -50.7
42 | CC(Cn1cccn1)NC(=O)NCc1ccc(C(N)=O)cc1 (configuration not stated) | -98.8
43 | CCC(OC)C(=O)NCC1CCN(c2cnn(C)c(=O)c2)CC1 (configuration not stated) | -0.275
44 | Fc1ccc(OCC2CCCO2)c(NCc2cn3cccnc3n2)c1 (configuration not stated) | 59.3

Row | Structure (SMILES) | INHIBITION [%]
45 | CCC1C(=O)NCCN1c1cc(C)ncn1 (configuration not stated) | 26.8
46 | Fc1ccc(-c2nnc(CN3CCCC3Cn3cccn3)o2)cc1 (configuration not stated) | 11.6
47 | C[C@H]1C[C@H]2CN(S(=O)(=O)c3ccc(F)cc3)CC[C@H]2O1 | -7.28
48 | CS(=O)(=O)c1ccc(CNC(=O)N2CCC(C(N)=O)CC2)cc1 | -60.8
49 | Cn1ccc(C(=O)NCc2ccc(N3CCOCC3)nc2)cc1=O | -29.9
50 | CC(C)C(=O)Nc1cccc(OCC(=O)NCc2ccccc2F)c1 | 40.6
51 | CC(=O)Nc1ccc(C(=O)N(C)Cc2ccc(F)cc2F)s1 | 56
52 | Cc1nc(CN2CC[C@H](OCC3CC3)[C@@H]2Cc2cccnc2)cs1 | -3.33
53 | Cc1ccc2c(c1)OC(C)CN2C(=O)CCc1cscn1 (configuration not stated) | 9.04
54 | CC[C@H](Cn1ncc2ccccc2c1=O)NC(=O)c1ccccn1 | 31.3
55 | CCN(CC1CCOC1)C(=O)Nc1ccc(N2CCCCC2)nc1 (configuration not stated) | -8.83
56 | CCc1nnc(CN2CCC(C3CCCCCN3C(C)=O)CC2)o1 (configuration not stated) | 40.6
57 | c1cncc(COC2COC3(CCN(c4cnccn4)CC3)C2)c1 (configuration not stated) | 60
58 | CCCC1CN(CC(C)C)C(=O)c2cccnc2O1 (configuration not stated) | 6.34
59 | CC(=O)N1CCC(NC(=O)NCc2ncc(-c3ccccc3)o2)CC1 | 47.1
60 | O=C(O)c1ccccc1C1CCN(Cc2ccc(-c3cc[nH]n3)o2)C1 (configuration not stated) | 9.16
61 | CCN(CC)S(=O)(=O)N(Cc1ccccn1)Cc1ccccc1C | 61.3
62 | Cc1cccc(-n2ncc(C(=O)NCC3CCS(=O)(=O)C3)c2C)c1 (configuration not stated) | -33.9
63 | Cc1cccc(Nc2noc3c2CN(C(=O)c2ccn(C)n2)CC3)c1C | -14.225
64 | CN(C)CCNC(=O)c1sccc1N(C)S(=O)(=O)c1ccc(Cl)cc1 | 54
65 | O=C([C@H]1C[C@@H]2CCN(c3cccc(F)c3)C[C@H]2O1)N1CCCCO1 | 23.3
66 | CC(C)(C)OC(=O)N1CCCN1C(=O)c1cccc(F)c1F | 31.9

Row | Structure (SMILES) | INHIBITION [%]
67 | Cc1nn(C)c(C)c1C1COCCN1c1ncncc1Br (configuration not stated) | 57.7
68 | NC(=O)C(CNC(=O)Cc1ccc(F)cc1)Cc1ccc(F)cc1 (configuration not stated) | 29.2
69 | CCn1c(CNC(=O)Nc2nc(C)c(C)o2)nc2ccccc21 | 44.8
70 | CC(c1ccncn1)N(C)Cc1cc2cc3c(cc2[nH]c1=O)OCO3 (configuration not stated) | 58.7
71 | Cc1noc(C)c1C[S+]([O-])Cc1cn2cccc(C)c2n1 (configuration not stated) | -41.7
72 | CCc1noc(CN2CCCN(C(C)=O)CC2)n1 | 25.6
73 | COc1ccc2c(c1)nc1n2[C@@H](CNC(=O)c2ccccn2)COC1 | 7.53
74 | N#Cc1ccc(F)c(CN2CCNC(=O)C2c2cccs2)c1 (configuration not stated) | 23.1
75 | COCc1cnc2n1CCN(C(=O)c1cc3ccccc3o1)C2C (configuration not stated) | 62
76 | Cc1nonc1NC(=O)CCn1cc(Br)ccc1=O | 20.3
77 | CCc1ccc(C(=O)N2CCN(c3nc(C)cc(OC)n3)CC2)o1 | 19.2
78 | CS(=O)(=O)NC(=O)c1ccn(-c2ccc(Cl)c(Cl)c2)n1 | -43.9
79 | NC(=O)C(NCCc1ccc(Cl)s1)c1ccccc1 (configuration not stated) | -35.8
80 | CC(Oc1cccc(Cl)c1)C(=O)Nc1cnn(CC(=O)NC2CC2)c1 (configuration not stated) | 10.7
81 | Cc1ncc(COc2cccc3c2NC(=O)CO3)s1 | 8.05
82 | CC(C)NC(=O)c1sccc1N(C)S(=O)(=O)c1ccc(Cl)cc1 | 0
83 | COc1cc(N2CC[C@H]3O[C@@H](C(=O)NC4CCCC4)CC[C@H]32)ncn1 | -5.31
84 | Cc1ccc(N2CCCC(Nc3nn4cc(C)nc4s3)C2)nn1 (configuration not stated) | -17.7
85 | O=C(NC1CCCC1)[C@@H]1CN(Cc2nccs2)C[C@H]2OCC[C@H]21 | 32.4
86 | CC(C)N1CCc2[nH]nc(C(=O)N3CCN(C)CC3)c2C1 | 1.34
87 | CN(c1ccc(C(=O)NCCCN2CCCC2)c(Cl)c1)S(C)(=O)=O | 40.9
88 | COc1ccc(OC)c(C2CCN(C(=O)C3CCS(=O)(=O)CC3)C2)c1 (configuration not stated) | 40.5

Row | Structure (SMILES) | INHIBITION [%]
89 | CCN(CCNC(=O)c1cccc(C)c1C)C1CC1 | -16
90 | Cc1ccc(C(=O)N2CCCN(Cc3cccs3)CC2)n1C | 6.683
91 | O=C(NC(CC(F)(F)F)c1ccc(Cl)cc1)c1nc(=O)[nH][nH]1 (configuration not stated) | -7.17
92 | Cc1cc(C(=O)N2CCCC3(CN(C)C(=O)O3)C2)c2ccc(F)cc2n1 (configuration not stated) | 37.7
93 | Cc1cc(CN(Cc2cccs2)CC2CCCO2)on1 (configuration not stated) | 19.4
94 | CN(CC1CC1)c1ccc2ccc(C(=O)NCCN3CCOCC3)cn12 | 23.2
95 | CC(C)[C@H](C)NC1CCN(c2ccc(-c3cscn3)cc2)CC1 | 81.4
96 | CCc1noc(C2CCCCN2C(=O)c2ccc3c(c2)OCO3)n1 (configuration not stated) | 7.66
97 | O=C(Nc1cc(C(F)(F)F)c[nH]c1=O)N1CCOCC1 | -31.8
98 | COc1ccc2c(c1)OC1(CCN(Cc3ccccc3C)CC1)CC2=O | 5.56
99 | Oc1cccc2ccc(CN3CCC4(CCNCC4)C3)nc12 | 15.9
100 | CCCc1noc(C(C)N(CC)Cc2ccco2)n1 (configuration not stated) | -30.5
101 | Cn1nc2c(c1NC(=O)c1ccc(Cl)s1)CCC2 | -57.9
102 | COc1ccc(NC(=O)CSc2nncn2-n2cccc2)c(OC)c1 | 31.6
103 | CCOCCOC(C)C(=O)NCc1cn2cc(Br)ccc2n1 (configuration not stated) | -27.6
104 | CN(CC1Cc2ccccc2CN1C)c1nc(N)nc2c1CCNCC2 (configuration not stated) | 30.8
105 | CCN1CCC2(CC1)OCCN2C(=O)c1cc(Cl)c(OC)c(Cl)c1 | 59.5
106 | O=C1NC(c2cccnc2)=NC12CCN(CCCc1ccccc1)CC2 | 58.7
107 | CN(Cc1nnc(-c2cccs2)o1)C(C(N)=O)c1cccc(F)c1 (configuration not stated) | -15.3

— ChEMBL document CHEMBL4513216, “Probing the Open Global Health Chemical Diversity Library for Multistage-Active Starting Points for Next-Generation Antimalarials” (ACS Infect Dis, 2020)
